This passage reports AC50 and outcome results from PubChem BioAssay (EPA / NIEHS).

Some compounds were tested as several samples or in several runs, with calls that do not always agree. Active and inactive are the calls of the source. Rule for the calls: active = hit-call score of the fitted dose curve at least 0.9, where 1 is the maximum; inactive = score below 0.9.

Read-out in this experiment: Interleukin-1 alpha (IL1a), IL1A (gene 3552)
Put plainly: BSK_LPS_IL1a: BioMAP Diversity Plus: LPS Assay for Interleukin-1 alpha (IL1a) Biomarker Activity (AID 2283080). The following applies: primary human HUVEC with PBMC; actives raise or lower the signal. How it is done: BSK_LPS is a cell-based, multiplexed-readout assay that uses umbilical vein endothelium and peripheral blood mononuclear cells, a human vascular primary cell co-culture, with measurements taken at 24 hours after chemical dosing in a 96-well plate.BSK_LPS_IL1a is an assay component measured in the BSK_LPS assay. It measures IL-a antibody related to regulation of gene expression using ELISA technology.Data from the assay component BSK_LPS_IL1a was analyzed into 1 assay endpoint. This assay endpoint, BSK_LPS_IL1a, was analyzed with bidirectional fitting relative to DMSO as the negative control and baseline of activity. Using a type of binding reporter, gain or loss-of-signal activity can be used to understand changes in the signaling as they relate to the gene IL1A. Furthermore, this assay endpoint can be referred to as a primary readout, because this assay has produced multiple assay endpoints where this one serves a signaling function. To generalize the intended target to other relatable targets, this assay endpoint is annotated to the cytokine intended target family, where the subfamily is interleukins.
The levels of cell surface (or secreted, indicated by the prefix "s") biomarker endpoints were measured by ELISA. Overt cytotoxicity to cells in confluent adherent cultures (all systems other than the BT system) was assessed by measuring total protein levels using sulforhodamine B (SRB) staining in parallel cultures at the time of biomarker measurements, indicated as SRB endpoints. For proliferation assays for adherent cell types, individual cell types are cultured at sub-confluence and relative cell numbers quantified by SRB staining at time points optimized for each system (48 h: 3C and CASM3C systems; 72 h: BT and HDF3CGF systems; 96 h: SAg system). SRB was performed by staining cells with 0.1% SRB after fixation with 10% TCA and reading wells at 560 nm.Viability and proliferation of PBMC (T cells) was quantified by Alamar Blue reduction for the SAg and BT systems. For PBMC viability (referred to as PBMC Cytotoxicity within the assay endpoint names), cells were plated (75,000/well in a 96-well plate) and then chemical samples added for 1 h before addition of activators, SEB and TSST-1 (20 ng/mL final concentration each). Cells were incubated for 90 h. Then, Alamar Blue (20 uL/well) (Invitrogen, Cat DAL1100) was added for 6 h, and the plates were read with a fluorescence microplate reader at 546/580 nm (excitation/emission). For PBMC proliferation, cells were plated and activated as above but incubated for only 16 h prior to addition of Alamar Blue. Plates were read after 6 h.
Take `COP(=S)(OC)Oc1ccc(Sc2ccc(OP(=S)(OC)OC)cc2)cc1`: the AC50 is 31 µM (active). Regarding `Oc1cccc2cccnc12`, the result was inactive. With `CCOC(=O)/C=C(C)/C=C/C[C@@H](C)CCCC(C)C`, the AC50 was 33.3 µM (active). Regarding `CCOP(=S)(OCC)Oc1ccc(S(C)=O)cc1` (stereo not given), the outcome was inactive. Still for that read-out and setting: with `CC12CC1(C)C(=O)N(c1cc(Cl)cc(Cl)c1)C2=O` (stereo not given) the entry was “inactive”. In the case of `COP(=S)(OC)Oc1ccc(S(=O)(=O)N(C)C)cc1`, the half-maximal activity concentration (AC50) is 0.0677 µM (active). On to `O=c1[nH]c(=O)[nH]c(=O)[nH]1`, for which the result was inactive. The same measure, in the same setting: with `O=C(O)C(F)(F)C(F)(F)C(F)(F)C(F)(F)C(F)(F)C(F)(F)F` the entry was “inactive”; with `COC(=O)c1sccc1S(=O)(=O)NC(=O)Nc1nc(C)nc(OC)n1`, “inactive”. As to `COP(=S)(OC)Oc1c(Cl)cc(C)cc1Cl`, the concentration at half-maximal activity (AC50) is 0.108 µM (active). As to `O=S(=O)(c1ccc(Cl)cc1)c1ccc(Cl)cc1`, the outcome was inactive. On the same count and under the same terms, then `BrCCBr`, with “inactive”. In the case of `ClC(Cl)=C(Cl)C(Cl)=C(Cl)Cl`, the half-maximal activity concentration (AC50) is 31 µM (active). Consider `ClC1(Cl)C2(Cl)C3(Cl)C4(Cl)C(Cl)(Cl)C5(Cl)C3(Cl)C1(Cl)C5(Cl)C24Cl` (stereo not given), for which the outcome was inactive.

For `O=C(O)C(F)(F)C(F)(F)C(F)(F)C(F)(F)C(F)(F)C(F)(F)C(F)(F)C(F)(F)C(F)(F)C(F)(F)F`, the outcome was inactive and the concentration at half-maximal activity (AC50) is 29.6 µM (active).

Turning to `COP(=S)(OC)Oc1cc(Cl)c(Cl)cc1Cl`, the outcome was inactive. In the case of `C=CC(=O)OCCCCCC(C)C`, the result was inactive.

With `O=C1C2(Cl)C3(Cl)C4(Cl)C(Cl)(Cl)C5(Cl)C3(Cl)C1(Cl)C5(Cl)C24Cl` (stereo not given), the AC50 is 7.55 µM (active). `CC(C)(OO)c1ccccc1`: the result was inactive. With `CCOP(=S)(OCC)SCSP(=S)(OCC)OCC`, the result was inactive.

In the case of `Cc1ccccc1N`, the result was inactive.

Turning to `CC(=O)C(Cl)C(=O)N(C)C` (stereo not given), the concentration at half-maximal activity (AC50) is 14.4 µM (active). Consider `C[C@]12CCC(=O)C[C@@H]1CC[C@@H]1[C@@H]2CC[C@]2(C)[C@@H](O)CC[C@@H]12`, for which the result was inactive. Still for that read-out and setting: then `CCNc1nc(NC(C)(C)C)nc(SC)n1`, with “inactive”. Turning to `O=C(Nc1ccc2[nH]ccc2c1)c1cc2cc(F)ccc2n1Cc1cccc(F)c1`, the AC50 was 7.97 µM (active).

For the compound `CC(=O)OC(c1ccccc1)C(Cl)(Cl)Cl` (stereo not given), the AC50 was 17.6 µM (active) and the result was inactive. For the compound `OCc1ccco1`, the result was inactive. In the case of `CCC(C)(C)c1ccc(O)c(C(C)(C)CC)c1`, the half-maximal activity concentration (AC50) was 14.3 µM (active).

As for `C=C(C)C(=O)[O][Sn]([CH2]CCC)([CH2]CCC)[CH2]CCC`, the AC50 was 0.148 µM (active). `CCC(=O)C(CC(C)N(C)C)(c1ccccc1)c1ccccc1` (stereo not given): the outcome was inactive. Still for that read-out and setting: then `CN(C)N=O`, with “inactive”; and `CC(C)c1ccc(CO)cc1`, with “inactive”. As to `O=C(OC1CCCCC1)c1ccccc1C(=O)OC1CCCCC1`, the AC50 is 20.9 µM (active). In the case of `CCSC(C)CC1CC(=O)C(C(CC)=NOC/C=C/Cl)=C(O)C1` (stereo not given), the outcome was inactive. On the same count and under the same terms, then `CCOP(=S)(OCC)Oc1nc(Cl)c(Cl)cc1Cl`, with “inactive”.

As for `CCN1CCC2(CC1)COc1cc3c(cc12)N(C(=O)c1ccc(-c2ccc(-c4nnc(C)o4)cc2C)cc1)CC3`, the half-maximal activity concentration (AC50) was 9.03 µM (active). On the same count and under the same terms, then `CCCCCCCCc1ccc(O)cc1`, with 31 µM (active). Consider `CC(C)CCCCCCOC(=O)c1ccccc1C(=O)OCCCCCCC(C)C`, for which the result was inactive.

The term AC50 denotes the concentration giving half of the maximal activity seen.
